Measured values taken from the supplement of paper PMC10849652.
The full data set covers some 8,800 targets. This sample favours those with a hit. About 0.5% of all pairs of compound and target were hits. Values without a mark were called inactive.

Key:
Test in all cases: log2 fold change, soluble protein after heating vs DMSO (PISA); higher = thermal stabilisation; K562 lysate, 10 uM; active = over 0.2 and 3.5 SD of the protein, either way, in both replicates (recomputed)
alvocidib = compound: CN1CC[C@H](c2c(O)cc(O)c3c(=O)cc(-c4ccccc4Cl)oc23)[C@H](O)C1 [alvocidib]
How it was run: (§1)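 K562 pellets were dounce-homogenised in PBS pH 7.4 containing 1 mM MgCl2, and the crude extract, at 1 mg/mL protein, was exposed to 10 μM compound for 30 min. Aliquots were heated for 3 min across 48°C-58°C, pooled, brought to 0.5% NP-40 at 4°C and spun at 21,000xg for 90 min, with the supernatant taken as soluble protein. TMTpro 16plex LC-MS/MS with equalised channel sums quantified that protein. Values are log-two fold changes in thermal stability relative to solvent controls, taken from duplicates.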

Tubastatin A = compound: CN1CCc2c(c3ccccc3n2Cc2ccc(C(=O)NO)cc2)C1 [Tubastatin A]
How it was run: as §1

[1] = compound: CNC(=O)C1=CC=CC=C1NC2=NC(=NC=C2Cl)NC3=C(C=C(C=C3)N4CCOCC4)OC
How it was run: as §1

defactinib = compound: CNC(=O)c1ccc(Nc2ncc(C(F)(F)F)c(NCc3nccnc3N(C)S(C)(=O)=O)n2)cc1 [defactinib]
How it was run: as §1

[2] = compound: CNc1nc(-c2ccc3c(N)n[nH]c3c2)cc(N2C[C@@H](C(=O)NC3CCCCC3)CC[C@H]2C)n1
How it was run: as §1

encorafenib = compound: COC(=O)N[C@@H](C)CNc1nccc(-c2cn(C(C)C)nc2-c2cc(Cl)cc(NS(C)(=O)=O)c2F)n1 [encorafenib]
How it was run: as §1

[3] = compound: COC(=O)[C@H](CCSC)NC(=O)C1=C(C=C(C=C1)NC[C@H](CS)N)C2=CC=CC=C2
How it was run: as §1

alisertib = compound: COc1cc(Nc2ncc3c(n2)-c2ccc(Cl)cc2C(c2c(F)cccc2OC)=NC3)ccc1C(=O)O [alisertib]
How it was run: as §1

[4] = compound: COc1cc2nc(-c3cc(F)ccc3O)nc(N[C@@H]3CNC[C@H]3C(C)(C)O)c2cc1OC
How it was run: as §1

gefitinib = compound: COc1cc2ncnc(Nc3ccc(F)c(Cl)c3)c2cc1OCCCN1CCOCC1 [gefitinib]
How it was run: as §1

lapatinib = compound: CS(=O)(=O)CCNCc1ccc(-c2ccc3ncnc(Nc4ccc(OCc5cccc(F)c5)c(Cl)c4)c3c2)o1 [lapatinib]
How it was run: as §1

pictilisib = compound: CS(=O)(=O)N1CCN(Cc2cc3nc(-c4cccc5[nH]ncc45)nc(N4CCOCC4)c3s2)CC1 [pictilisib]
How it was run: as §1

crizotinib = compound: C[C@@H](Oc1cc(-c2cnn(C3CCNCC3)c2)cnc1N)c1c(Cl)ccc(F)c1Cl [crizotinib]
How it was run: as §1

[5] = compound: C[C@H](C1=CC=C(C=C1)C(=O)NC2=C3C=CNC3=NC=C2)N
How it was run: as §1

duvelisib = compound: C[C@H](Nc1ncnc2nc[nH]c12)c1cc2cccc(Cl)c2c(=O)n1-c1ccccc1 [duvelisib]
How it was run: as §1

gandotinib = compound: Cc1cc(Nc2cc(CN3CCOCC3)c3nc(C)c(Cc4ccc(Cl)cc4F)n3n2)n[nH]1 [gandotinib]
How it was run: as §1

tozasertib = compound: Cc1cc(Nc2cc(N3CCN(C)CC3)nc(Sc3ccc(NC(=O)C4CC4)cc3)n2)n[nH]1 [tozasertib]
How it was run: as §1

doramapimod = compound: Cc1ccc(-n2nc(C(C)(C)C)cc2NC(=O)Nc2ccc(OCCN3CCOCC3)c3ccccc23)cc1 [doramapimod]
How it was run: as §1

bafetinib = compound: Cc1ccc(NC(=O)c2ccc(CN3CC[C@H](N(C)C)C3)c(C(F)(F)F)c2)cc1Nc1nccc(-c2cncnc2)n1 [bafetinib]
How it was run: as §1

[6] = compound: Cc1cccc(CC(=O)N2CCc3c2ccc(-c2cn(C)c4ncnc(N)c24)c3F)n1
How it was run: as §1

Chain of UniProt Q8IVT5 (Q8IVT5 whole entry, looked up): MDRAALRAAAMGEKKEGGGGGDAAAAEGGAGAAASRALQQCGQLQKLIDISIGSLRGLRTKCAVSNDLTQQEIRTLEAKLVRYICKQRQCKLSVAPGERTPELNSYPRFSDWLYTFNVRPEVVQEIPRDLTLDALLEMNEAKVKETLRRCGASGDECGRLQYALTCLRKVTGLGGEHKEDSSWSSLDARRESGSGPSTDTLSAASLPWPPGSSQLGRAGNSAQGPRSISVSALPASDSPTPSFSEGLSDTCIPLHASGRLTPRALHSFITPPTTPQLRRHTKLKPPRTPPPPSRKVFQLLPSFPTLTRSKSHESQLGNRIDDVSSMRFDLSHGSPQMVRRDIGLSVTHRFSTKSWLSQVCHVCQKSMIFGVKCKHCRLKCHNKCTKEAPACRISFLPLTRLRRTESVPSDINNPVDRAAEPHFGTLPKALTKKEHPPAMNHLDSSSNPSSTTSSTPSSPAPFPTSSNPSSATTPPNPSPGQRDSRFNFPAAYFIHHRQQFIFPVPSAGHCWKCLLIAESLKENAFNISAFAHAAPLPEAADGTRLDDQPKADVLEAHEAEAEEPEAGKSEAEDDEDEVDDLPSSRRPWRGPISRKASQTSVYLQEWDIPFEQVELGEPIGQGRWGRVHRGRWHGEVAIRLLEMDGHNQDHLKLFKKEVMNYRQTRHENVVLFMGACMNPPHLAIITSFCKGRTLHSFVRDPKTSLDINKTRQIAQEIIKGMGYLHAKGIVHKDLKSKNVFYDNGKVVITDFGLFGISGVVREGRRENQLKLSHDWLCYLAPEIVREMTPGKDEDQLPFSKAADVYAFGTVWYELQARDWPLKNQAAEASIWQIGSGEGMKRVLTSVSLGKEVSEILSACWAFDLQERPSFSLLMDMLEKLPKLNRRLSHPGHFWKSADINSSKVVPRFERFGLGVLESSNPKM
Chain of UniProt O00139 (O00139 whole entry, looked up): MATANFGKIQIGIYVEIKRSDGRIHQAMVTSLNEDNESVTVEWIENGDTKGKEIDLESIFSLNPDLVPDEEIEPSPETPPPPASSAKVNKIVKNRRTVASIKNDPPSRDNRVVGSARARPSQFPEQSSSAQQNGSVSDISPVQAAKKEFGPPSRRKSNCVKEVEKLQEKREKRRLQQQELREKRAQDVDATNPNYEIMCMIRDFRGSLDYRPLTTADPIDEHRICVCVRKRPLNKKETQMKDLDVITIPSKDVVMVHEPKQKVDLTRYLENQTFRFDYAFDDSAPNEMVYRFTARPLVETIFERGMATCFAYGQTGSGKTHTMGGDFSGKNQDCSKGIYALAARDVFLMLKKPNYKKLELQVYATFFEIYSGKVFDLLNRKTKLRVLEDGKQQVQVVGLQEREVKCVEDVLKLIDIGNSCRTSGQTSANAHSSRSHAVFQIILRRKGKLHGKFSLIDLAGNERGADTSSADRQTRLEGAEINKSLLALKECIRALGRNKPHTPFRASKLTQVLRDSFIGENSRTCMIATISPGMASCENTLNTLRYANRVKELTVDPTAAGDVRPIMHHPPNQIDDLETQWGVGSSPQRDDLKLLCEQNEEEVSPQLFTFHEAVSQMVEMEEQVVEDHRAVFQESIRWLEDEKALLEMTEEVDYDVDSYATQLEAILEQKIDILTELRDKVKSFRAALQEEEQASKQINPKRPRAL
Chain of UniProt Q71F56 (Q71F56 whole entry, looked up): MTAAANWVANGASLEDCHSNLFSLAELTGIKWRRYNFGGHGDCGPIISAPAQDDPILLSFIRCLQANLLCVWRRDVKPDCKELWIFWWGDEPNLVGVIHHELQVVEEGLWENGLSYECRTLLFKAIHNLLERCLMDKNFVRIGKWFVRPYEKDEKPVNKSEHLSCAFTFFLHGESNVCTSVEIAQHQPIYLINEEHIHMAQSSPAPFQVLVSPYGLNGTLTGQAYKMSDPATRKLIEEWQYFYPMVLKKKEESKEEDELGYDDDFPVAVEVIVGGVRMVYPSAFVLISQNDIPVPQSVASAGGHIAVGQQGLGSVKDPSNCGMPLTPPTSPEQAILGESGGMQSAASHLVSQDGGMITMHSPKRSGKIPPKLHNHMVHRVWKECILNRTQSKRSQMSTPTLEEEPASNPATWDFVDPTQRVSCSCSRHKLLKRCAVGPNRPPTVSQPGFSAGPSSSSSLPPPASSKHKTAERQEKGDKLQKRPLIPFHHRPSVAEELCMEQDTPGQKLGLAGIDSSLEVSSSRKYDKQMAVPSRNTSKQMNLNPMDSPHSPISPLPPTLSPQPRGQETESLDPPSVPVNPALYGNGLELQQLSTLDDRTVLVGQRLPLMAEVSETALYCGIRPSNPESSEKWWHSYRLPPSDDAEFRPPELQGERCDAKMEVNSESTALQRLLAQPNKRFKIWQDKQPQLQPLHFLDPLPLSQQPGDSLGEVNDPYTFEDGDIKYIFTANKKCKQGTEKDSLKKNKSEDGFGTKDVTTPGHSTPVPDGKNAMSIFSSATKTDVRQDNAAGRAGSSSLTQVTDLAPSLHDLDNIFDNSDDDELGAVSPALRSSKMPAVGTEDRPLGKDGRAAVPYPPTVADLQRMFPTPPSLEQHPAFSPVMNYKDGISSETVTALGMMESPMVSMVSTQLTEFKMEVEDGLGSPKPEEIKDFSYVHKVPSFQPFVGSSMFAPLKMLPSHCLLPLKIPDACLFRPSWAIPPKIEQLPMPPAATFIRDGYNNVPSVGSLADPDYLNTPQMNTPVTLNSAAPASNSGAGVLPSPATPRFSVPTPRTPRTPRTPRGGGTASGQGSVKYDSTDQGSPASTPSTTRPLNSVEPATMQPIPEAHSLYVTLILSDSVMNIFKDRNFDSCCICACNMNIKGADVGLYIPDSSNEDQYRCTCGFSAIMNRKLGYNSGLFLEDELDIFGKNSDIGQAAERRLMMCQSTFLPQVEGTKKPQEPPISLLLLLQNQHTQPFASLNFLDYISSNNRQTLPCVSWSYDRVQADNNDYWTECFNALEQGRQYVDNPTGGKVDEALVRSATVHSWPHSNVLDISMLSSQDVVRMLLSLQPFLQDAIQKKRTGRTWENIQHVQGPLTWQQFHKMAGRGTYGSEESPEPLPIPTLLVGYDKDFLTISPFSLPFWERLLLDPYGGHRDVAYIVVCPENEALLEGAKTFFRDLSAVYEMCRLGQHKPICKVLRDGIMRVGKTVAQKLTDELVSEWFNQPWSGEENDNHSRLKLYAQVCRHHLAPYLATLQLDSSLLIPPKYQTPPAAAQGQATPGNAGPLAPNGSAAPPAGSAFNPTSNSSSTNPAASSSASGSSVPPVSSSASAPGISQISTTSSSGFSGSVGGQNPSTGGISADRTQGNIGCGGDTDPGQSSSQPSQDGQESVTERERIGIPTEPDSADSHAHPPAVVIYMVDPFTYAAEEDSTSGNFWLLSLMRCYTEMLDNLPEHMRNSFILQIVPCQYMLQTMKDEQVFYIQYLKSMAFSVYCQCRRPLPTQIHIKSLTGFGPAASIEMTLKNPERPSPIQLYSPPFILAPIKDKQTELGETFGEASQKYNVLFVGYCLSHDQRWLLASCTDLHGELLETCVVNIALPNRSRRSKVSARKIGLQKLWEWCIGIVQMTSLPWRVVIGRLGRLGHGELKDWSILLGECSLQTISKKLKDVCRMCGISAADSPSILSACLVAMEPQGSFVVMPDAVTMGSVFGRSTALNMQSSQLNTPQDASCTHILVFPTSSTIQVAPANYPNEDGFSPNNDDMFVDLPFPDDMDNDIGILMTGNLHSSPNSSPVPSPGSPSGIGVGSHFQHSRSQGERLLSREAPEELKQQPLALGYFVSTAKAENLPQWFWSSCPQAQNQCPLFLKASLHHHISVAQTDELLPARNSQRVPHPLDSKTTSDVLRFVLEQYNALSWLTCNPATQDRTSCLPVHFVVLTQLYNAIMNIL
Chain of UniProt O14733 (O14733 whole entry, looked up): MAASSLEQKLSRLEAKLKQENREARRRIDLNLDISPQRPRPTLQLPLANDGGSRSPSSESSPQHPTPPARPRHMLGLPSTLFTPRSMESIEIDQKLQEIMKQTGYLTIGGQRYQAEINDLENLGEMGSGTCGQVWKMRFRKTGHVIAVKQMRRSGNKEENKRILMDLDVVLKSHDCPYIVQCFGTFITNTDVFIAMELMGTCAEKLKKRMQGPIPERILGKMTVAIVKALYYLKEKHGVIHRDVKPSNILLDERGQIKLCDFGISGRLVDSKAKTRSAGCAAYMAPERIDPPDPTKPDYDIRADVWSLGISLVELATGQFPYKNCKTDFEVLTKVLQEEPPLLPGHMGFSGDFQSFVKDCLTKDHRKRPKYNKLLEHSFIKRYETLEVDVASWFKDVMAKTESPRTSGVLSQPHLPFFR
Chain of UniProt O95777 (O95777 whole entry, looked up): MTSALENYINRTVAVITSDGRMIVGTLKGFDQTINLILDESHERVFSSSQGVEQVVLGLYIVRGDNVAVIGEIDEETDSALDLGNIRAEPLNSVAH
Chain of UniProt Q00013 (Q00013 whole entry, looked up): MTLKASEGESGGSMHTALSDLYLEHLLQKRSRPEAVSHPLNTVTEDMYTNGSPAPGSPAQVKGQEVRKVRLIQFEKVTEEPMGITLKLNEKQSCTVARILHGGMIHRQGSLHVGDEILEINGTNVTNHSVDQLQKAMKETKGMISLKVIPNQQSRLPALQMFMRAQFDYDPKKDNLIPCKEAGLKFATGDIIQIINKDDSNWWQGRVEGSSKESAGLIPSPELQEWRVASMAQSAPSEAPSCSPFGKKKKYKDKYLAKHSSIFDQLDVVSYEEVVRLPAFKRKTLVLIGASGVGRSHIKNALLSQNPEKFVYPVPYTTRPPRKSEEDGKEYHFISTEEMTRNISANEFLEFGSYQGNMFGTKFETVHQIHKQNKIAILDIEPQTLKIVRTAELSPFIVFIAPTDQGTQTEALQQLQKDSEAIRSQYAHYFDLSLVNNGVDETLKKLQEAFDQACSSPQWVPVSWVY
Chain of UniProt P10620 (P10620 whole entry, looked up): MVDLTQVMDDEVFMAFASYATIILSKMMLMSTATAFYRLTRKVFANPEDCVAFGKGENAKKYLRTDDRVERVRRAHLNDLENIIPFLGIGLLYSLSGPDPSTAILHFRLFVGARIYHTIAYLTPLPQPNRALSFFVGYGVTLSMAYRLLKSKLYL

Row | Target | log2 fold change (alvocidib) | log2 fold change (Tubastatin A) | log2 fold change [1] | log2 fold change (defactinib) | log2 fold change [2] | log2 fold change (encorafenib) | log2 fold change [3] | log2 fold change (alisertib) | log2 fold change [4] | log2 fold change (gefitinib) | log2 fold change (lapatinib) | log2 fold change (pictilisib) | log2 fold change (crizotinib) | log2 fold change [5] | log2 fold change (duvelisib) | log2 fold change (gandotinib) | log2 fold change (tozasertib) | log2 fold change (doramapimod) | log2 fold change (bafetinib) | log2 fold change [6]
1 | MACO1 (UniProt Q8N5G2) | -0.003 | -0.003 | -0.012 | 0.01 | 0.119 | -0.101 | -0.016 | -0.024 | -0.005 | 0.04 | 0.016 | 0.041 | 0.003 | -0.019 | 0.015 | -0.008 | 0.138 | -0.035 | -0.001 | -0.001
2 | MRPL46 (UniProt Q9H2W6) | 0.125 | -0.097 | 0.28 | 0.051 | 0.058 | -0.032 | 0 | 0.02 | -0.045 | 0.041 | 0.019 | 0.096 | -0.011 | 0.452 (active) | 0.033 | -0.09 | 0.008 | 0.024 | 0.034 | -0.073
3 | LZTR1 (UniProt Q8N653) | 0.178 | -0.168 | -0.001 | -0.036 | -0.012 | -0.039 | 0.174 | -0.047 | 0.137 | 0.091 | 0.177 | -0.031 | -0.092 | 0.135 | -0.033 | -0.121 | -0.023 | 0.083 | 0.005 | 0.026
4 | LRCH3 (UniProt Q96II8) | 0 | -0.238 | -0.003 | -0.002 | 0.069 | 0.021 | 0.045 | 0.021 | -0.012 | -0.075 | -0.008 | -0.08 | -0.114 | -0.046 | -0.012 | 0.027 | 0.012 | 0.099 | -0.104 | 0.059
5 | MAPKAPK3 (UniProt Q16644) | 0.038 | -0.125 | 0.015 | 0.033 | -0.11 | -0.015 | 0.055 | -0.055 | 0.006 | 0.148 | 0 | -0.013 | -0.026 | 0.034 | -0.038 | -0.044 | 0.046 | -0.025 | 0.026 | -0.014
6 | KIF14 (UniProt Q15058) | -0.031 | -0.217 | 0.032 | 0.043 | 0.011 | 0.038 | 0.045 | -0.028 | 0.013 | 0.001 | 0.016 | -0.277 | -0.053 | -0.082 | 0.025 | -0.011 | 0.002 | 0.046 | -0.087 | 0.042
7 | LSM8 (UniProt O95777) | -0.012 | 0.018 | 0.007 | 0.048 | -0.028 | 0.032 | -0.076 | -0.026 | 0.005 | 0.046 | -0.005 | -0.067 | 0.02 | -0.028 | 0.002 | 0.007 | 0.037 | 0.016 | 0.176 | 0.026
8 | KIF2A isoform 4 (UniProt O00139) | 0 | -0.148 | 0.005 | 0.01 | -0.024 | 0.012 | 0.093 | 0.004 | -0.014 | 0.011 | -0.004 | -0.006 | -0.004 | 0.026 | 0.022 | -0.066 | 0.01 | 0.055 | -0.006 | 0.037
9 | MAP2K7 isoform 4 (UniProt O14733) | 0.023 | -0.15 | 0.023 | -0.035 | 0.036 | -0.059 | 0.177 | 0.006 | -0.009 | -0.08 | 0.004 | 0.204 | -0.05 | 0.081 | -0.048 | -0.042 | -0.04 | 0.052 | -0.06 | 0.002
10 | MGST1 (UniProt P10620) | 0.033 | -0.011 | 0.07 | 0.02 | 0.038 | 0.007 | 0.001 | 0.009 | 0.023 | -0.066 | -0.047 | 0.018 | 0.003 | 0.22 (active) | 0.013 | -0.025 | -0.011 | -0.041 | -0.032 | -0.016
11 | MICU2 (UniProt Q8IYU8) | 0.03 | -0.039 | 0.01 | 0.003 | 0.009 | 0.015 | -0.091 | 0.039 | -0.128 | -0.054 | -0.057 | 0.036 | -0.043 | 0.026 | 0.015 | -0.264 (active) | 0.083 | 0.029 | -0.056 | 0.029
12 | MED13L (UniProt Q71F56) | 0.042 | -0.069 | 0.016 | -0.011 | -0.004 | 0.02 | 0.021 | -0.084 | -0.005 | 0.01 | 0.034 | -0.072 | -0.039 | -0.047 | -0.083 | -0.005 | -0.019 | 0.026 | -0.061 | 0.035
13 | MPP1 (UniProt Q00013) | -0.01 | -0.01 | -0.007 | -0.002 | 0.01 | -0.015 | 0.011 | -0.008 | -0.007 | 0 | 0.006 | 0.016 | 0.001 | -0.006 | 0.012 | -0.008 | 0.017 | 0.006 | -0.015 | 0.001
14 | KSR1 (UniProt Q8IVT5) | 0.214 | -0.086 | -0.042 | -0.045 | -0.038 | 0.075 | 0.257 | 0.028 | 0.115 | -0.016 | -0.107 | 0.064 | -0.015 | 0.006 | -0.026 | -0.087 | 0.017 | -0.065 | -0.038 | -0.156
15 | KNSTRN (UniProt Q9Y448) | 0.001 | -0.062 | 0.038 | -0.029 | 0.053 | 0.074 | -0.264 (active) | 0.043 | -0.016 | -0.022 | 0.013 | 0.05 | 0.029 | 0.065 | -0.009 | -0.024 | 0.026 | -0.052 | 0.024 | -0.056
16 | LIMS1 isoform 3 (UniProt P48059) | -0.014 | 0.034 | 0.017 | 0.048 | 0.02 | 0.004 | -0.118 | 0.011 | -0.003 | -0.097 | 0.002 | -0.019 | 0.103 | -0.045 | -0.023 | 0.008 | -0.02 | -0.068 | -0.035 | 0.038
